Our source for the outcome, Potency and max activation values is PubChem BioAssay (Tox21).

Assay [1] in a line: qHTS assay to identify small molecule agonists of the TGF-beta/Smad signaling pathway - cell viability counter screen (AID 1346829). Note: top concentration of the series differs between compounds; nearly all actives have a fitted effect of over 45% in size. Put shortly:
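Tox21 qHTS format: SBE-bla HEK 293T cells treated with DMSO-dissolved compounds for 5 hr; CellTiter-Glo luminescence after 30 min at room temperature.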
(qHTS replaces the single test concentration by a dilution series.)

Assay [2] in a line: qHTS assay to identify small molecule agonists of the TGF-beta/Smad signaling pathway (AID 1346859; active = well fitted activation curve with a large enough effect in the signal ratio in the repeat runs, not every such curve was filed as active; the % refers to the signal ratio; note: series mostly up to about 77 µM). Put shortly:
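Beta-lactamase reporter activity downstream of Smad binding elements was measured in stably transfected HEK 293T cells; compounds were incubated for 5 hr, substrate for 2 hr at room temperature.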

For assay [3], the target named is Thyrotropin-releasing hormone receptor (Homo sapiens) (UniProt P34981). As to the kind of experiment: qHTS assay to identify small molecule agonists of the thyrotropin-releasing hormone receptor (TRHR) signaling pathway (AID 1346891; calls by dose curve;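 note: HEK293 cells expressing TRHR with calcium dye readout; series mostly up to about 58 µM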). Put shortly: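 Overnight-plated (18 h, 37 °C, 5% CO2) TRHR-Hek293 cells; 2 h calcium dye at 37 °C; compound in DMSO; 3-min kinetic fluorescence read.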
Sequence of Thyrotropin-releasing hormone receptor (Homo sapiens) (P34981 whole entry, looked up): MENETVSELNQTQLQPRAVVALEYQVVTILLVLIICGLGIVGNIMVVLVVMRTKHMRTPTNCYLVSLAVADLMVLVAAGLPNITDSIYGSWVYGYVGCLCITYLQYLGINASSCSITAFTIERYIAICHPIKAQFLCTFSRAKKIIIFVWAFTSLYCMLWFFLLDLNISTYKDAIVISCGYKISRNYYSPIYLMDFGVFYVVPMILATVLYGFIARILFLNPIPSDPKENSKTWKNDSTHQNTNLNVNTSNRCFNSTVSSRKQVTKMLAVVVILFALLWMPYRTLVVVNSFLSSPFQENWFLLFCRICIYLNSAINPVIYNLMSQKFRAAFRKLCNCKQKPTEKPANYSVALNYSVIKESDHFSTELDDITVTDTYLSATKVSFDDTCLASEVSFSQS

Assay [4] is described as follows: Human pregnane X receptor (PXR) small molecule agonists, qHTS cell viability counter screen (AID 1346977). Note: nearly all actives have a fitted effect of over 50% in size. Put shortly:
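After a 5hr pre-incubation, PXR-Luc HepG2 cells received compounds plus positive control in DMSO and were kept 24hr at 37C. Cell viability was quantified by fluorescence from CellTiter-Fluor added for the final hour.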

Assay [5] in a line: Caspase-3/7 induction in HepG2 cells by small molecules, qHTS assay (AID 1346978). Note: nearly all actives have a fitted effect of over 15% in size. The procedure, abridged: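 Wild-type HepG2 cells, 2,000/well, settled 5 hr at 37 C and 5% CO2, then compound-treated for 17 hr; caspase-3/7 activity read by luminescent Caspase-Glo 3/7 after 30 min at room temperature.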
The nature of assay [6]: Caspase-3/7 induction in CHO-K1 cells by small molecules, qHTS cell viability counter screen (AID 1346979). Note: nearly all actives have a fitted effect of over 35% in size. The procedure, abridged:
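Multiplexed with Caspase-Glo 3/7 in CHO-K1 cells, this counter screen added CellTiter-Fluor after 16hr of compound exposure and recorded fluorescence 1hr later.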

The nature of assay [7]: Caspase-3/7 induction in CHO-K1 cells by small molecules, qHTS assay (AID 1346980). Note: nearly all actives have a fitted effect of over 15% in size. The procedure, abridged: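 Wild-type CHO-K1 cells exposed to compounds for 17hr at 37 C, 5% CO2. Caspase-3/7 activity then measured by Caspase-Glo 3/7 luminescence after 30min at room temperature.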
A short description of assay [8]: Caspase-3/7 induction in HepG2 cells by small molecules, qHTS cell viability counter screen (AID 1346981). Note: series mostly up to about 92 µM; nearly all actives have a fitted effect of over 30% in size. Put shortly:
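CellTiter-Fluor fluorescence measured viability in the same wells used for Caspase-Glo 3/7. HepG2 (wild type) at 2,000 cells/well were pre-incubated 5 hr, dosed, and given reagent at 16 hr, with 1 hr further at 37C.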

For assay [9], the target named is Nuclear receptor subfamily 1 group I member 2 (Homo sapiens) (UniProt O75469). As to the kind of experiment: Human pregnane X receptor (PXR) small molecule agonists, qHTS assay (AID 1346982). Note: nearly all actives have a fitted effect of over 35% in size. The procedure, abridged: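 Agonist mode: luminescence from ONE-Glo after 24 h compound exposure at 37C in HepG2 cells carrying hPXR-responsive CYP3A4 luciferase, plated in charcoal-stripped serum medium 5 h beforehand.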
Sequence of Nuclear receptor subfamily 1 group I member 2 (Homo sapiens) (O75469 whole entry, looked up): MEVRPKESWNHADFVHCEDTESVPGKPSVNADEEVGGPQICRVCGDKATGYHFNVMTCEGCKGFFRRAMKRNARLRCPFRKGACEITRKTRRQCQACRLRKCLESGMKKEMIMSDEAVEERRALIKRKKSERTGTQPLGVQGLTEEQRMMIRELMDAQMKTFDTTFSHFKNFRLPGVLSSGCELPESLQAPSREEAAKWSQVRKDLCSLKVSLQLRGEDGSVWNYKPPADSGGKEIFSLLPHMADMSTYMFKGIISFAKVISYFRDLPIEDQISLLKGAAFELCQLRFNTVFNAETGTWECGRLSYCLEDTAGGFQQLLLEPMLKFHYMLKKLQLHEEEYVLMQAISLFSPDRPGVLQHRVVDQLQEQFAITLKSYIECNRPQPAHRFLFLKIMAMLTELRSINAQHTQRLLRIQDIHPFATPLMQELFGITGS

In assay [10] the target is Cytochrome P450 2C9 (Homo sapiens) (UniProt P11712). The assay is described as follows: Cytochrome P450 Family 2 Subfamily C Member 9 (CYP2C9) small molecule antagonists: luciferase reporter qHTS assay (AID 1671198). Note: series mostly up to about 120 µM; nearly all actives have a fitted effect of over 50% in size. Put shortly: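 P450-Glo proluciferin substrate with CYP2C9 enzyme; 10 min RT preincubation, then NADPH regeneration 1 h at 37C; luciferin detection reagent 20 min RT, luminescence in relative luminescence units.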
Sequence of Cytochrome P450 2C9 (Homo sapiens) (P11712 whole entry, looked up): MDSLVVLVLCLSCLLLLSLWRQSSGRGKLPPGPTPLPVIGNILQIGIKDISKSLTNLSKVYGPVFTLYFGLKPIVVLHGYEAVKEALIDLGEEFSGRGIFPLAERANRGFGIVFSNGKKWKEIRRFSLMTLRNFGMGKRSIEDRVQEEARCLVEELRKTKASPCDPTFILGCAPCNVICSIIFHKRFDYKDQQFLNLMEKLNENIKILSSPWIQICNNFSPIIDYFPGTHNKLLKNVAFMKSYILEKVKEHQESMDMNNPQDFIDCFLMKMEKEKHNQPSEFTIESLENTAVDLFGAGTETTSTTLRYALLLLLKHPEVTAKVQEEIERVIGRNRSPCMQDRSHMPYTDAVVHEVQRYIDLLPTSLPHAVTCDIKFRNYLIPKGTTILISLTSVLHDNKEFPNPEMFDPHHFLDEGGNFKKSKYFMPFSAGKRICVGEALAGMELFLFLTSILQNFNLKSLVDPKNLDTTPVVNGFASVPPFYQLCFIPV
On the technique in general: A reporter such as luciferase makes a cellular process visible.

Assay [11] has as its target Cytochrome P450 1A2 (Homo sapiens) (UniProt P05177). As to the kind of experiment: Cytochrome P450 Family 1 Subfamily A Member 2 (CYP1A2) small molecule antagonists: luciferase reporter qHTS assay (AID 1671199). Note: nearly all actives have a fitted effect of over 50% in size. Note: potency is the fitted concentration of half-maximal effect. The procedure, abridged: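 Luminescence from luciferin formed by CYP1A2 from a proluciferin substrate, read 20 min after detection reagent. Compound was pre-incubated 10 min with enzyme-substrate, and reaction started with NADPH regeneration solution for 1 h at room temperature; furafylline control.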

Assay [12] addresses Voltage-gated inwardly rectifying potassium channel KCNH2 (Homo sapiens) (UniProt Q12809). The assay is described as follows: Human Ether-a-go-go-Related Gene (hERG) channel small molecule antagonists: fluorescence cell-based qHTS assay (AID 1671200).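 Note: hERG-expressing U2OS cells given a thallium stimulus after FluxOR II dye loading; series mostly up to about 77 µM; nearly all actives have a fitted effect of over 50% in size.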 The procedure, abridged:
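Cell line hERG-U2OS; dye FluxOR II, 1 h RT dark; Tl+ stimulus; ex 480/em 540 nm, read each second for 2 min.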
In general terms: Block of hERG is tested as a sign of cardiac risk.

Assay [13] has as its target Cytochrome P450 3A4 (Homo sapiens) (UniProt P08684). The assay is described as follows: Cytochrome P450 Family 3 Subfamily A Member 4 (CYP3A4) small molecule antagonists: luciferase reporter qHTS assay (AID 1671201). The procedure, abridged: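 Room-temperature assay throughout: 10 min compound–enzyme/substrate preincubation, 1 h reaction after NADPH regeneration solution, 20 min detection. Luciferin formed from proluciferin substrate is quantified by luminescence.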

Assay [14] deals with Cytochrome P450 2D6 (Homo sapiens) (UniProt P10635). As to the kind of experiment: Cytochrome P450 Family 2 Subfamily D Member 6 (CYP2D6) small molecule antagonists: luciferase reporter qHTS assay (AID 1671196). The procedure, abridged:
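CYP2D6 activity was followed as luminescence from its luciferin product after a 1 h NADPH-driven reaction at room temperature. Enzyme-substrate mix and compound were pre-incubated for 10 min, and the signal was read 20 min after adding detection reagent.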

Assay [15] has as its target Cytochrome P450 2C19 (Homo sapiens) (UniProt P33261). As to the kind of experiment: Cytochrome P450 Family 2 Subfamily C Member 19 (CYP2C19) small molecule antagonists: luciferase reporter qHTS assay (AID 1671197). Note: series mostly up to about 120 µM; nearly all actives have a fitted effect of over 65% in size. Put shortly:
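Relative luminescence units recorded 20 min after the detection reagent stopped a 1 h, 37C CYP2C19 reaction on proluciferin substrate, which was started by NADPH regeneration following 10 min room-temperature compound preincubation; ketoconazole positive control.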

Assay [16] deals with Nuclear receptor subfamily 1 group I member 2 (Rattus norvegicus) (UniProt Q9R1A7). The assay is described as follows: Rat pregnane X receptor (rPXR) activation by small molecules, qHTS assay (AID 1346983). Note: nearly all actives have a fitted effect of over 20% in size. As to conditions: rPXR luciferase reporter cells, One-Glo luminescence, 24 h; hits give high values. Put shortly:
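Cell-based rPXR activation assay: rPXR cells, 2,000 per well, rested 5hr at 37 C, then exposed to compounds in DMSO for 24 hr at 37 C. Luciferase activity read by One-Glo luminescence after 30 min at room temperature.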

The target of assay [17] is Nuclear receptor subfamily 1 group I member 2 (Homo sapiens) (UniProt O75469). As to the kind of experiment: CYP3A4 induction through human pregnane X receptor (PXR) by small molecules, qHTS assay (AID 1346984). Note: nearly all actives have a fitted effect of over 40% in size. Put shortly:
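Read-out is luminescence after One-Glo addition, following a 3 hr, 37C incubation with Luciferin-IPA CYP3A4 substrate (3uM final). Before that, compounds were on DPX-2 cells (HepG2 co-transfected with PXR element plus CYP3A4-promoter luciferase) for 24 hr at 37C.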

Assay [18] has the same target. As to the kind of experiment: Human pregnane X receptor (PXR) activation by small molecules, qHTS assay (AID 1346985). Note: nearly all actives have a fitted effect of over 40% in size. Put shortly:
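DPX-2 cells (HepG2 co-transfected with a PXR response element and a CYP3A4-promoter luciferase construct) were seeded at 2,000 per well, rested 5 hr at 37C, then exposed to DMSO-dissolved compounds for 24 hr. Activation was read as luciferase luminescence.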

Each structure is given as a SMILES string. A number with no mark means an inactive call. Records with an inconclusive call do not appear. Calls of active or inactive are those of the source. Unless noted, calls come from the whole dose curve; as a rule, active = well fitted curve in the direction sought with a large enough effect in the repeat runs; inconclusive = weak or mixed curves; inactive = no such curve, though single readings can be large; an effect the other way counts as inactive or inconclusive.
% is set by controls: 0 for no effect and ±100 for the full control effect.

Sequence of Voltage-gated inwardly rectifying potassium channel KCNH2 (Homo sapiens) (Q12809 whole entry, looked up): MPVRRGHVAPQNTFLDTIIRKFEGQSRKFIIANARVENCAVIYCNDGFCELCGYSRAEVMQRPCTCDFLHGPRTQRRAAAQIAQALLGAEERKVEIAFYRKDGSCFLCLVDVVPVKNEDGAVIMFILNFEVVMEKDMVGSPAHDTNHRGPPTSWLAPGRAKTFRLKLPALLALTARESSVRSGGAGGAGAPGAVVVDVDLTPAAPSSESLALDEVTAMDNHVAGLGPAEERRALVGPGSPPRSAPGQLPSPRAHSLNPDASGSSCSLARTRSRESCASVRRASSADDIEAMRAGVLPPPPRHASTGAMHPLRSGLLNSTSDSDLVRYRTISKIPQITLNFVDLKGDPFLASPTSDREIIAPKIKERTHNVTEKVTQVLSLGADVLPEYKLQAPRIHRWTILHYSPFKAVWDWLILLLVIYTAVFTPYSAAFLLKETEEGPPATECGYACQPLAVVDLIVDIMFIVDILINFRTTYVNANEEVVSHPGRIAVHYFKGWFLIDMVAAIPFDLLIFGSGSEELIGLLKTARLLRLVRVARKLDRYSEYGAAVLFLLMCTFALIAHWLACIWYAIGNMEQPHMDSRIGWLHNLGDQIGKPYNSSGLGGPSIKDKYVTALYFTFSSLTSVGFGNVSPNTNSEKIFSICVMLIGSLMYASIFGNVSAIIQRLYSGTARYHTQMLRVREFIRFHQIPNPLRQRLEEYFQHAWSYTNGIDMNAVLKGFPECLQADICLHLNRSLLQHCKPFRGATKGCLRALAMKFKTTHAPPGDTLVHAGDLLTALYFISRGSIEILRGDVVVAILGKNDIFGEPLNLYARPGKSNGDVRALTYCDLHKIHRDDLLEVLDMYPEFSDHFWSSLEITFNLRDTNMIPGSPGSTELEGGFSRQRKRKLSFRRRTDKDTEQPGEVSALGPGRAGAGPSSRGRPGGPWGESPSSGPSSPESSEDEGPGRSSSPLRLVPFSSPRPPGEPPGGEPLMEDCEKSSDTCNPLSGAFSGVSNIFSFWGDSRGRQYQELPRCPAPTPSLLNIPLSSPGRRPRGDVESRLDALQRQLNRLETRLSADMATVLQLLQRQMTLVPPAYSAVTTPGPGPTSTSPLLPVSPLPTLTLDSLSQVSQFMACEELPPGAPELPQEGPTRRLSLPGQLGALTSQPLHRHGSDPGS
Sequence of Cytochrome P450 1A2 (Homo sapiens) (P05177 whole entry, looked up): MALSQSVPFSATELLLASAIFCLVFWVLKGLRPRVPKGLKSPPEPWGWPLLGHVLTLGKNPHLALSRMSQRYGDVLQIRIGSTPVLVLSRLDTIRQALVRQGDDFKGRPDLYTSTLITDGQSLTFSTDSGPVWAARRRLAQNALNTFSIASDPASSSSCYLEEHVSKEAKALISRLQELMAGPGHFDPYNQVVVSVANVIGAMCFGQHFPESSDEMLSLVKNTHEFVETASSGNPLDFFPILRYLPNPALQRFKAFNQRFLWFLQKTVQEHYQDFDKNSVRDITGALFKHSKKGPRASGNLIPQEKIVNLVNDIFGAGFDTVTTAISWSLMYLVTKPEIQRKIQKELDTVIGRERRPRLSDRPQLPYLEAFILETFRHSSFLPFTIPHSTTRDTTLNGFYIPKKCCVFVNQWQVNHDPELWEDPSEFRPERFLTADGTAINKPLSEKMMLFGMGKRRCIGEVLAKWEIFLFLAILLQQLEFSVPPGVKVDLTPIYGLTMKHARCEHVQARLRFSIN
Sequence of Cytochrome P450 2D6 (Homo sapiens) (P10635 whole entry, looked up): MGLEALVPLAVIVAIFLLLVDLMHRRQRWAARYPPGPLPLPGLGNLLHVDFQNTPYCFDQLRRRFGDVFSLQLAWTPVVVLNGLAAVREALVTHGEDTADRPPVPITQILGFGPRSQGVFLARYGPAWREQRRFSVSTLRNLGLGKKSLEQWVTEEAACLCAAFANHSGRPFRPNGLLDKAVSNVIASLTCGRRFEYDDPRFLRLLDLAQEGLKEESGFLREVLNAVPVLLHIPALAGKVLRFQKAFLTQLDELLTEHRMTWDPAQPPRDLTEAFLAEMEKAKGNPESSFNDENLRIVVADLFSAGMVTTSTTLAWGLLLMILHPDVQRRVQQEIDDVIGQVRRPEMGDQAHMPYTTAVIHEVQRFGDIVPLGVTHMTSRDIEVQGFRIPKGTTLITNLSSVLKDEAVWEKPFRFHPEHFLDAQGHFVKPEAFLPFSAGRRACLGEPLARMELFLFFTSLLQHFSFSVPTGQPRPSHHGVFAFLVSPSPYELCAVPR
Sequence of Cytochrome P450 2C19 (Homo sapiens) (P33261 whole entry, looked up): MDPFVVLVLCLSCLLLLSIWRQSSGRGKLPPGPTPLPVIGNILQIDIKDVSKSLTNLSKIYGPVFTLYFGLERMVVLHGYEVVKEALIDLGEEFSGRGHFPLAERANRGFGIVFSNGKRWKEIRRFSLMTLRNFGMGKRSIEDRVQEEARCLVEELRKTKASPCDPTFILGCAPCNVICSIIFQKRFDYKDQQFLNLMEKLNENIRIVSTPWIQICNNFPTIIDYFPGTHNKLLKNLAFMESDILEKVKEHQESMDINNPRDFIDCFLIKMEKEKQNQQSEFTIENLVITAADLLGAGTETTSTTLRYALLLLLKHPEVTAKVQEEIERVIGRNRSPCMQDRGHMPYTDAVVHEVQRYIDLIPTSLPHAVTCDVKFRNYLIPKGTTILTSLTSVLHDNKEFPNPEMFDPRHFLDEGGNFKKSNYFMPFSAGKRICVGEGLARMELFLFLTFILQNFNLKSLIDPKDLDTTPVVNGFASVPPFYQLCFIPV
Sequence of Cytochrome P450 3A4 (Homo sapiens) (P08684 whole entry, looked up): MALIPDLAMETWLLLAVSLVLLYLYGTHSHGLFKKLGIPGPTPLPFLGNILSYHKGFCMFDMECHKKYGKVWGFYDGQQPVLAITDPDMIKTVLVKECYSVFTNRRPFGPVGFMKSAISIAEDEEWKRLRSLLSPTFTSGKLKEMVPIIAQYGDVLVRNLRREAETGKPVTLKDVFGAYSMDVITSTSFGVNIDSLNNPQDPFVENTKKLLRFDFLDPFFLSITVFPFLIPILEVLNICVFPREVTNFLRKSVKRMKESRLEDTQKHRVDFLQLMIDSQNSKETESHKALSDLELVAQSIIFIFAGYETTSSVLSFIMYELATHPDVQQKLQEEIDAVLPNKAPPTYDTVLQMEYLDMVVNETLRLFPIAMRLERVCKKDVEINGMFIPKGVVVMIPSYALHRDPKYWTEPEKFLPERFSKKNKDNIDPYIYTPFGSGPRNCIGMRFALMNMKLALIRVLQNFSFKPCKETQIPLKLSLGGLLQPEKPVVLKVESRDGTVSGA
Sequence of Nuclear receptor subfamily 1 group I member 2 (Rattus norvegicus) (Q9R1A7 whole entry, looked up): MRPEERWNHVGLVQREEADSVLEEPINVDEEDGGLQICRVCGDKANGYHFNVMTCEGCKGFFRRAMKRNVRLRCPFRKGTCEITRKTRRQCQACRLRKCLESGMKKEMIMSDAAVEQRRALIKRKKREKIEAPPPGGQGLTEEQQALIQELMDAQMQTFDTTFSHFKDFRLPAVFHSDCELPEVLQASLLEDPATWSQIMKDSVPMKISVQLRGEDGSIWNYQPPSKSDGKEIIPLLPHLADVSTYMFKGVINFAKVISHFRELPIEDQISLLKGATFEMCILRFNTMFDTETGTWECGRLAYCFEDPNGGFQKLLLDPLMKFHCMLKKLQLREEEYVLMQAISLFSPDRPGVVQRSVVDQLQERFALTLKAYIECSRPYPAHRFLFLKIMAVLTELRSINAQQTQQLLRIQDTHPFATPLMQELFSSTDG

On to `OC1OCCOC1O` (stereo not given), for which the outcome in assay [1], in [2], in [3], in [4], in [5] and in assay [7] was inactive. Further, in assay [8], the call was inactive. In addition, the Potency result in [6], in [9], in assay [10], in assay [12] and in assay [13] was “inactive” each time. Further, in [11], the Potency was 35.6 µM (active).
Turning to `CCCCCCCCCCCCCCCCCC#N`, the outcome in [1], in assay [2], in [4], in [5], in assay [7] and in [8] was inactive. Further, the Potency result in assay [6], in assay [9], in [14], in [10], in assay [11] and in [12] was “inactive” throughout. For the same molecule, the Potency result in assay [13] was “inactive”.
Turning to `Cc1c(Cl)cccc1Cl`, the outcome in [1], in assay [2], in [4], in [5], in assay [7] and in [8] was inactive. For the same molecule, the Potency entry in assay [6], in assay [9], in [14], in assay [15], in assay [10] and in assay [13] was “inactive” each time.
For `O=C1CCC(=O)N1Cl`, the molecule was called inactive in assay [1], in assay [2], in assay [4], in assay [5], in [7] and in assay [8]. In addition, the Potency entry in [6], in assay [9], in [15], in assay [10], in [12] and in [13] was “inactive” each time.
For `CC(C)CO`, the molecule was called inactive in assay [1], in assay [2], in assay [3], in [4], in assay [5] and in [7]. In assay [8], the molecule was classed as inactive. The Potency entry in assay [6], in [9], in [10] and in [11] was “inactive” in each case.
`OCC1CCC(CO)CC1` (stereo not given): the outcome in [1], in assay [2], in assay [4], in assay [5], in [7] and in assay [8] was inactive. In addition, the Potency result in assay [6], in assay [9], in assay [15], in assay [10], in assay [11] and in assay [13] was “inactive” throughout.
On to `CN(C)CCN(C)CCO`, for which the molecule was classed as inactive in assay [1], in assay [2], in [4], in assay [5], in [7] and in assay [8]. In addition, the Potency result in assay [6], in assay [9], in assay [15], in [10], in assay [11] and in [12] was “inactive” throughout. In addition, the Potency result in assay [13] was “inactive”.
With `CCCCC1CCC(O)CC1` (stereo not given), the molecule was classed as inactive in [1], in [2], in assay [3], in assay [5], in assay [7] and in assay [8]. For the same molecule, the Potency entry in assay [6], in [9], in [14], in assay [15], in [10] and in [12] was “inactive” each time. The Potency entry in assay [13] is “inactive”.
Take `N#CCC(=O)NN`: the result in [1], in assay [2], in assay [3], in assay [4], in assay [5] and in [8] was inactive. The Potency entry in [6], in [9], in assay [17], in assay [18], in assay [14] and in [10] was “inactive” throughout. Moreover, the Potency entry in assay [11], in assay [12] and in assay [13] was “inactive” each time. For the same molecule, the max activation in assay [16] was -4.95%.
